Screening results (PubChem)
An excerpt weighted towards active compounds, which were near 19% of everything screened.
KB-3-1 cytotox – kills parental KB-3-1 adenocarcinoma cells | KB-3-1 viability, CellTiter-Glo ATP luminescence, 72 h | Potency, µM (highest dose often 46.1 µM), most hits filed as cytotoxic | hit rate 1.4% among 400,000 | AID 1347075; also: nearly all actives have a fitted effect of over 60% in size
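Multi-concentration cytotoxicity screen in KB-3-1 cells grown in DMEM lacking phenol red with 10% FBS. After 72 h at 37 °C with compound, ATP-dependent luminescence was recorded.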
KB-V1 MDR tox – KB-V1 MDR subline cytotoxicity; KB-V1 MDR cells viability, CellTiter-Glo, 72 h; Potency, µM (series often up to 46.1 µM), most hits filed as cytotoxic; hit rate 3.4% among 400,000; AID 1347076; also: nearly all actives have a fitted effect of over 60% in size
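Following 72 h at 37 degrees C with compound, KB-V1 cell viability was read by CellTiter-Glo luminescence, medium being phenol-red-free DMEM plus 10% FBS; concentration-response parameters came from normalized, curve-fitted qHTS data.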
TDP1 cell CPT – growth inhibition of DT40 Tdp1-/-;hTDP1 cells with camptothecin (screen for TDP1 inhibitors). hit rate 12% among 420,000. chicken DT40 Tdp1-/-;hTDP1 cells + 20 nM CPT, ATP luminescence, 48 h. Potency, µM (top dose mostly 46.2 µM), without a hit: at the highest dose activity change, negative = growth inhibition, usual class: inhibitors. AID 686979; also: nearly all actives have a fitted effect of over 55% in size
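Chicken DT40 Tdp1-/- cells complemented with human TDP1, 400 cells/well, exposed to compounds plus 20 nM camptothecin for at least 48 h at 37 C; viability read as ATP content by CellTiter-Glo luminescence.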
TDP1 cell noCPT – qHTS for Inhibitors of human tyrosyl-DNA phosphodiesterase 1 (TDP1): qHTS in cells in absence of CPT; DT40 Tdp1-/- hTDP1 cells, no CPT, ATP luminescence, 48 h; Potency, µM (titrated, usually from 46.2 µM), for inactives: at the highest dose activity change, negative = growth inhibition, most hits filed as inhibitors; hit rate 15% among 420,000; AID 686978, 2013; also: nearly all actives have a fitted effect of over 55% in size
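Luminescent ATP content (CellTiter-Glo) served as the growth readout. Knockout chicken DT40 cells expressing human TDP1 were exposed to compounds without camptothecin for a minimum 48 hr at 37 °C.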
HT1080-NT tox – kills 2HG-producing HT-1080-NT fibrosarcoma cells; HT-1080-NT fibrosarcoma viability, CellTiter-Glo ATP luminescence, 48 h; hit rate 1.6% among 360,000; Potency, µM (highest dose often 46.1 µM), for inactives: at the highest dose activity, negative = less viability, most hits filed as cytotoxic;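 also: NT is the 2HG producing partner of a matched IDH1 knockdown line; 0% = DMSO-treated cells and -100% = media-only wells without cells; nearly all actives have a fitted effect of over 55% in size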
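Compounds were tested in concentration-response format on HT-1080-NT cells for 48 hours at 37 degrees C. Cell viability came from CellTiter-Glo luminescence; curves were classified by r2, response magnitude and activity.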
HT1080 IDH1KD tx – kills HT-1080 cells with IDH1 knockdown; HT-1080 IDH1 knockdown viability, ATP luminescence, 48 h; Potency, µM (highest dose often 46.1 µM), for the others: top-dose activity, negative = toxicity, actives largely listed as cytotoxic; hit rate 2% among 360,000; AID 686971;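 also: 0% = DMSO wells and -100% = cell-free medium wells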
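% activity derives from luminescence (CellTiter-Glo), normalised to DMSO and no-cell wells. HT-1080-IDH1KD cells, 750/well, had 48 h compound exposure at 37 °C.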
An asterisk follows results filed as active; i = inactive; ? = inconclusive; nt = not tested or not shown; [ ] = another dose, or the depositor's remark. Calls follow the shape of the dose curve; as a rule, active = well fitted curve in the direction sought with a large enough effect; inconclusive = small, poorly fitted or top-dose-only effect, or another doubt; inactive = no such curve, though single readings can be large; an effect the other way counts as inactive or inconclusive. Unless noted, % is scaled to controls: 0 for no effect and ±100 for the full control effect; potency is read from the fitted curve at half-maximal effect.

SMILES	KB-3-1 cytotox	KB-V1 MDR tox	TDP1 cell CPT	TDP1 cell noCPT	HT1080-NT tox	HT1080 IDH1KD tx
CCOc1ccc2oc(C(=O)N3CCCN(C)CC3)c(C)c2c1	i	i	-14%	?	-4%	6%
O=C(NCCCc1nc2ccccc2n1CCOc1ccccc1)C1CCCCC1	i	i	-28%	-26%	nt	nt
C/C(=N\NC(=O)c1ccccn1)c1ccc(Cl)cc1	i	?	9%	-23%	8%	4%
Cc1nnc(Sc2nc3c(c(=O)[nH]c(=O)n3C)n2CCc2ccccc2)s1	i	i	-18%	-27%	3%	-2%
CCCn1c(Nc2nc3ccccc3n2C)nc2ccccc21	?	?	-9%	?	13µM*	16µM*
CCc1ccccc1NC(=O)c1cccc(NC(=O)/C=C/c2ccco2)c1	i	?	18µM*	21µM*	0%	-8%
C#CCOc1ccc(C2C3=C(COC3=O)Nc3cc4c(cc32)OCO4)cc1OC (stereo not drawn)	?	4.6µM*	0.82µM*	1µM*	0.046µM*	0.092µM*
O=C(c1ccco1)N(Cc1cc2cc3c(cc2nc1N1CCOCC1)CCC3)CC1CCCO1 (stereo not drawn)	nt	nt	13%[9.04 µM]	1%	nt	nt
COc1ccc(N(C(C)C(=O)N2CCCC2)S(C)(=O)=O)cc1 (stereo not drawn)	i	i	7%	-6%	11%	8%
C[C@@H]1CCCCO[C@H](CN(C)C(=O)NC2CCCCC2)[C@@H](C)CN([C@H](C)CO)C(=O)c2cc(NC(=O)c3ccccc3)ccc2O1	i	i	?	21µM*	7%	8%
Cc1ccc(NC(=S)NNC(=O)c2ccc(N3CCOCC3)c([N+](=O)[O-])c2)cc1Cl	?	16µM*	1%	-12%	4%	16%
CS(=O)(=O)c1nc(S(=O)(=O)c2ccc(Cl)cc2)c(N2CCN(CCO)CC2)s1	i	i	?	6%	4%	-1%
Cc1csc(SC(C)C(=O)NCC2CCCCC2)n1 (stereo not drawn)	i	i	4%	-20%	5%	8%
CCOc1ccccc1-c1nc(CN2CCCN(C(=O)c3ccco3)CC2)c(C)o1	i	i	?	?	6%	-1%
CCCN1CNc2c(c(=O)[nH]c(=S)n2CCCc2ccccc2)C1	nt	nt	?	13µM*	-23%	-29%
CCOc1ccccc1NC(=O)N1CCc2c(sc(C)c2CC)C1c1ccccc1 (stereo not drawn)	i	?	?	15µM*	nt	nt
CC(C)C(=O)N1CCN(c2ccc(NC(=O)c3ccc([N+](=O)[O-])o3)cc2Cl)CC1	?	?	1.2µM*	2.1µM*	7.3µM*	?
COc1ccc2nc(NC(=O)c3nc(SC(C)C)ncc3Cl)sc2c1	i	i	-6%	-6%	nt	nt
CC(NC(=O)/C(C#N)=C/c1ccc([N+](=O)[O-])o1)c1ccccc1 (stereo not drawn)	?	i	0.65µM*	0.73µM*	-23%	6.5µM*
Nc1ccccc1NC1CCCCC1	i	i	-20%	?	-18%	-1%
Oc1ccc(/C=N/NC(=S)Nc2cccnc2)c(O)c1O	i	i	9.2µM*	15µM*	4%	4%
O=S(=O)(NCCNC/C=C/c1ccc(Br)cc1)c1cccc2cnccc12	nt	nt	19µM*	24µM*	nt	nt
CCOC(=O)N1CCC(NC(=O)CCc2nc(-c3ccc(C)cc3)no2)CC1	i	i	?	?	1%	0%
CNC(=S)NNC(=O)c1cc(C(C)(C)C)nn1Cc1ccc(F)cc1	i	i	?	16µM*	22%	0%
Cn1ncnc1SCc1cn2cccnc2n1	i	i	-2%	-16%	15%	7%
SMILES	KB-3-1 cytotox	KB-V1 MDR tox	TDP1 cell CPT	TDP1 cell noCPT	HT1080-NT tox	HT1080 IDH1KD tx
O=[N+]([O-])c1nn(-c2ccc3c(c2)OCCO3)n(O)c1=NCc1ccc(F)cc1	i	?	?	?	-4%	-2%
CCOc1ccc(OCCNC(=O)c2ccc3c(c2)nnn3CC)cc1	i	23µM*	-26%	-8%	-6%	-6%
COc1ccc(NC(c2nnc(-c3ccccc3)o2)c2ccccc2F)cc1Cl (stereo not drawn)	i	i	-30%	-41%	nt	nt
O=C(COc1ncnc2sccc12)Nc1cccc(S(=O)(=O)N2CCOCC2)c1	i	i	-2%	-3%	3%	6%
COc1ccc(N2CCC(CNC(=S)Nc3cc(C)ccc3C)C2)cc1 (stereo not drawn)	i	18µM*	16µM*	16µM*	-22%	3%
O=C(Nc1cccc(O)c1)c1c(O)c2ccccc2[nH]c1=O	i	i	18µM*	?	-6%	-11%
CCCCCOc1ccc(/C=C/C(=O)Nc2sc(C(C)=O)c(C)c2C(=O)OCC)cc1OC	i	?	?	5.8µM*	nt	nt
C=C1C=C(C)n2ncc(C(=O)Nc3ccc(F)cc3F)c2N1	i	i	1%	4%	nt	nt
Cc1cccc(C)c1NC(=O)C1(C)CCC(=O)N1CCc1c[nH]c2ccccc12 (stereo not drawn)	i	i	-10%	-3%	21%	0%
COc1ccc(N(C)C(=O)c2cn(CC(C)C)c(=O)c3cc(OC)c(OC)cc23)c(OC)c1	i	?	?	-26%	-4%	-1%
